Test results taken from PubChem BioAssay.
Activity calls are given as the source filed them. Unless noted, how the calls were made is not given here.

Columns and labels:
[1] = A549 cell viability effects, profiling panel, calcein-AM fluorescence, 48 h, basal (AID 1162); conditions: higher = more signal; further: test concentration not given here
[2] = adipocyte viability effects, profiling panel, cell-based, 3T3-L1 adipocytes, calcein-AM fluorescence, 48 h, basal (AID 1163); conditions: 3T3-L1 adipocytes viability, higher = more signal; further: test concentration not given here
[3] = HepG2 cell viability effects, profiling panel, calcein-AM fluorescence, 48 h, basal (AID 1164); conditions: higher = more signal; further: test concentration not given here
[4] = MM1S cell viability effects, profiling panel, calcein-AM fluorescence, 48 h, basal (AID 1165); conditions: higher = more signal;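 further: viability of MM1S multiple myeloma cells under basal unstimulated conditions; test concentration not given here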
[5] = basal RPMI8226 viability, no added stimulus, profiling panel, cell-based, calcein-AM fluorescence, 48 h, PK04 Diversity Set (AID 1166); conditions: RPMI8226 myeloma viability, higher = more signal;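 further: cells grown under basal conditions without added stimulus; test concentration not given here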
[6] = basal HepG2 mitochondrial membrane potential changes, profiling panel, cell-based, JC-1 fluorescence, 24 h, 100 nL compound (AID 1167); conditions: higher = more signal; further: test concentration not given here
[7] = basal 3T3-L1 adipocyte mitochondrial potential changes, profiling panel, cell-based, JC-1 fluorescence, 3T3-L1 adipocytes, 24 h, 100 nL compound (AID 1168); conditions: JC-1 mitochondrial fluorescence, higher = more signal, called active from +8 up or from −8 down; further: test concentration not given here
[8] = basal RPMI8226 mitochondrial membrane potential changes, profiling panel, cell-based, JC-1 fluorescence, 24 h, 100 nL compound (AID 1169); conditions: RPMI8226 myeloma, JC-1 mitochondrial potential fluorescence, higher = more signal; further: test concentration not given here
[9] = basal MM1S mitochondrial membrane potential changes, profiling panel, cell-based, JC-1 fluorescence, 24 h, 100 nL compound (AID 1170); conditions: higher = more signal; further: test concentration not given here
[10] = A549 lung cancer cell viability effects, profiling panel, resazurin fluorescence, 24 h, PK04 Diversity Set (AID 1171); conditions: higher = more signal, called active from +8 up or from −8 down; further: test concentration not given here
[11] = HepG2 liver cancer cell viability effects, profiling panel, resazurin fluorescence, 24 h, PK04 Diversity Set (AID 1172); conditions: higher = more signal; further: test concentration not given here
[12] = basal S. cerevisiae growth modulation, no modifier, primary screen, OD600, strain BY4716, 24 h, basal condition (AID 1173); conditions: OD600, 24 h, higher = more signal, called active from +8 up or from −8 down
[13] = MM1S myeloma cell viability, profiling panel, resazurin fluorescence, basal, 24 h, PK04 Diversity Set (AID 1174); conditions: higher = more signal, called active from +8 up or from −8 down;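 further: MM1S multiple myeloma cell line; test concentration not given here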
[14] = target: Dihydroorotate dehydrogenase (quinone), mitochondrial (Plasmodium falciparum (isolate 3D7)) (UniProt Q08210); test: PfDHODH enzyme inhibitors, primary screen, biochemical, C-terminal His tag, absorbance 600 nm (AID 1175); conditions: DCIP absorbance 600 nm, higher = more signal, called active from +8 up or from −8 down;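 further: recombinant parasite enzyme with a five histidine tag at its C terminus; test concentration not given here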
[15] = P. aeruginosa biofilm formation inhibitors, primary screen, strain PAO1, LB-PBS medium, absorbance 600 nm (AID 1176); further: test concentration not given here; conditions: P. aeruginosa PAO1 growth/biofilm, A600, 12 h; higher = more signal
[16] = S. cerevisiae RM11-1a growth modifiers, primary screen, strain RM11-1a, OD600, basal, 24 h (AID 1177); conditions: OD600, 24 h, higher = more signal, called active from +8 up or from −8 down;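 further: cultures grown under basal conditions with no added stressor; test concentration not given here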
[17] = E. coli acrAB mutant growth effects, primary screen, E. coli filamentation inducers, strain DRC39, OD650, 24 h (AID 1178); conditions: higher = more signal, called active from +8 up or from −8 down;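 further: growth measured as culture turbidity by optical density at 650 nm; test concentration not given here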
[18] = E. coli acrAB mutant growth effects, primary screen, E. coli filamentation inducers, strain DRC39, OD650, 48 h (AID 1179);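 further: screen aims at cell division blockers that make cells filament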; conditions: E. coli DRC39 delta-acrAB growth, higher = more signal, called active from +8 up or from −8 down
[19] = RPMI8226 myeloma cell viability, profiling panel, resazurin fluorescence, basal, 24 h, PK04 Diversity Set (AID 1180); conditions: higher = more signal;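 further: RPMI8826 multiple myeloma cell line at 5000 cells per well; test concentration not given here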
[20] = target: E3 ubiquitin-protein ligase XIAP (Homo sapiens) (UniProt P98170); test: XIAP binders, primary screen, biophysical, small-molecule microarray, fluorescence 635 nm (AID 1181); conditions: small-molecule microarray binding, higher = more signal;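 further: score merges 667 nm emission and signal to noise over triplicate slides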
E3 ubiquitin-protein ligase XIAP (Homo sapiens), sequence (P98170 whole entry, looked up): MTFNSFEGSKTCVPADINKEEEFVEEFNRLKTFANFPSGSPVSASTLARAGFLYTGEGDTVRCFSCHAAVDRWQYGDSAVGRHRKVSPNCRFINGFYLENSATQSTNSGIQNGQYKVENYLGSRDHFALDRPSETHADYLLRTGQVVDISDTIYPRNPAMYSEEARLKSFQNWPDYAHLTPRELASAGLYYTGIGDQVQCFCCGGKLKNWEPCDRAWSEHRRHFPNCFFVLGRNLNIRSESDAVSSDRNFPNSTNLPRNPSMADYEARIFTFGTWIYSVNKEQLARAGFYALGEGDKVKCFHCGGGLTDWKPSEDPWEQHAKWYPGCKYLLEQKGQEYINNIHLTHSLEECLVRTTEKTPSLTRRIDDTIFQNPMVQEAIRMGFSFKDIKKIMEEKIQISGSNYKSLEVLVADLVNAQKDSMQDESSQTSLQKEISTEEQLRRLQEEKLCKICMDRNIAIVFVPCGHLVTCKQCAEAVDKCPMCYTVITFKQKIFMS

Dihydroorotate dehydrogenase (quinone), mitochondrial (Plasmodium falciparum (isolate 3D7)), sequence (Q08210 whole entry, looked up): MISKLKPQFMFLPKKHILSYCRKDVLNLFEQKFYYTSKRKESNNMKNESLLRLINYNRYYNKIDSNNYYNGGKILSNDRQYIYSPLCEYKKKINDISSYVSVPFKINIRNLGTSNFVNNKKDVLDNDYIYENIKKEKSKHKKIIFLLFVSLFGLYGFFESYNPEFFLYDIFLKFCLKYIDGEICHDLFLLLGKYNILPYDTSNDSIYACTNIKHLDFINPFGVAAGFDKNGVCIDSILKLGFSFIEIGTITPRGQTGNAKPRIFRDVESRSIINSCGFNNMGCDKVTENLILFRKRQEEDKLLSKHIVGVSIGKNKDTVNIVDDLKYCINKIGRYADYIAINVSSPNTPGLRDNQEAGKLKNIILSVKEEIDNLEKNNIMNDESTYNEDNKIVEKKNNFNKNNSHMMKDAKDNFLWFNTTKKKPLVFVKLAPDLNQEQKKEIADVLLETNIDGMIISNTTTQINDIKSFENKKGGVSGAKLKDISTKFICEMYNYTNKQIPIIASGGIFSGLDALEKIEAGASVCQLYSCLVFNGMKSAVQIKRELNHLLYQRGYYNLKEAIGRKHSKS

Compound	z-score [1]	z-score [2]	z-score [3]	z-score [4]	z-score [5]	z-score [6]	z-score [7]	z-score [8]	z-score [9]	z-score [10]	z-score [11]	z-score [12]	z-score [13]	composite z-score [14]	z-score [15]	z-score [16]	z-score [17]	z-score [18]	z-score [19]	composite z-score [20]
[N-]=[N+]=NCc1ccccc1[C@H]1OC(c2ccc(OCCCO)cc2)=N[C@@]1(Cc1ccccc1)C(=O)O	1.17	-1.06	0.991	0.791	0.465	-0.0179	0.241 (inactive)	-0.491	-0.804	0.932 (inactive)	1.31	-3.06 (inactive)	-0.967 (inactive)	-0.055 (inactive)	-0.0862 (inactive)	0.816 (inactive)	-1.13 (inactive)	-0.835 (inactive)	0.273	-0.205
O=C(NCc1ccccc1)[C@@H]1c2ccccc2C(=O)N(Cc2cc(F)cc(C(F)(F)F)c2)[C@H]1c1ccc(CO)cc1	1.5	-0.115	1.37	0.105	-0.161	1.88	0.079 (inactive)	0.79	-0.511	-0.811 (inactive)	-0.745	-0.633 (inactive)	-0.569 (inactive)	0.131 (inactive)	0.472 (inactive)	-0.517 (inactive)	0.771 (inactive)	0.675 (inactive)	0.127	-0.0207
COc1ccccc1CN1C(=O)c2ccccc2[C@](Cc2ccccc2I)(C(=O)NC2CC2)[C@@H]1c1ccc(CO)cc1	-0.741	-0.475	-0.468	-0.664	-1.54	1.32	0.424 (inactive)	-1.04	-0.508	-0.264 (inactive)	-0.246	0.329 (inactive)	-0.185 (inactive)	0.629 (inactive)	0.0714 (inactive)	1.66 (inactive)	0.127 (inactive)	0.877 (inactive)	-0.198	0.591
CCCC[C@@H]1C[C@H]1[C@@H](NC(=O)c1ccccc1)c1ccccc1	-1.2	-0.902	-1.02	-1.43	-1.48	-2.36	-1.07 (inactive)	0.203	-1.25	-0.324 (inactive)	0.237	1.21 (inactive)	-0.694 (inactive)	-0.113 (inactive)	-0.471 (inactive)	0.601 (inactive)	0.104 (inactive)	0.233 (inactive)	-1.07	-0.0289
Cc1ccc(S[C@]2(C(=O)NCCN3CCOCC3)CC(=O)N(C3CCCCC3)[C@@H]2c2ccc(CO)cc2)cc1	2.25	0.486	0.555	0.309	-0.65	-0.0786	-0.281 (inactive)	0.698	0.485	1.51 (inactive)	0.375	0.436 (inactive)	0.511 (inactive)	0.113 (inactive)	0.186 (inactive)	-0.463 (inactive)	0.048 (inactive)	-0.483 (inactive)	0.838	0.0024
COCCOC(=O)N1C(=O)[C@@]2(c3cc(C#CCCO)ccc31)[C@H](C(=O)NC[C@H](O)c1ccccc1)[C@H]1C(=O)O[C@H](c3ccccc3)[C@H](c3ccccc3)N1[C@@H]2c1ccc(OCCO)cc1	-0.339	1.22	-0.981	-0.97	-0.304	-1.25	0.623 (inactive)	-0.8	-0.904	1.21 (inactive)	0.76	0.757 (inactive)	0.857 (inactive)	-0.689 (inactive)	1.75 (inactive)	1.21 (inactive)	0.696 (inactive)	-0.567 (inactive)	1.43	0.275
C[N+](C)(C)CCCC[C@@H]1NC(=O)[C@H]2C[C@@H](C(=O)O)[C@@H](c3cccc(OCCO)c3)N2C1=O	0.244	-0.552	0.438	0.797	0.91	2.37	-0.448 (inactive)	-0.741	-0.631	-0.141 (inactive)	0.352	-1.32 (inactive)	0.644 (inactive)	0.16 (inactive)	0.0751 (inactive)	-0.625 (inactive)	0.406 (inactive)	0.871 (inactive)	0.773	0.353
O=C1OCC=C[C@H]2OC34C=CCN(CCN5CCOCC5)C(=O)[C@H]3N(CCCCCCO)C(=O)[C@@H]4[C@@H]12 (stereo not given in full)	-0.213	-0.0626	0.775	1.56	0.802	-0.00733	-0.199 (inactive)	1.11	0.858	-0.352 (inactive)	-0.151	-0.0603 (inactive)	0.501 (inactive)	-1.97 (inactive)	-0.677 (inactive)	-0.762 (inactive)	-0.193 (inactive)	0.0937 (inactive)	0.406	0.232
C=CC[C@@]1(C(=O)NCCN2CCOCC2)N=C(c2ccc(OCCCO)cc2)O[C@@H]1c1ccccc1CN=[N+]=[N-]	-0.0982	1.56	0.88	-2.94	-1.03	1.86	-0.224 (inactive)	-0.129	-0.029	-0.468 (inactive)	-0.0014	-1.4 (inactive)	0.331 (inactive)	0.45 (inactive)	0.466 (inactive)	-0.425 (inactive)	0.677 (inactive)	-0.498 (inactive)	-0.354	0.272
